Cycloheximide cs: counter-screen for Shiga toxin inhibitors: cycloheximide protein synthesis inhibition; cell reporter, cycloheximide protein synthesis inhibition counterscreen; 300,000 compounds, 12% hits; max response, %; in the data active means max response mostly above about 13%, no sharp cut-off; inactive means mostly below about 14%; further: read at 38.3 µM for the half of the compounds with a filed dose; 0% is about no effect
Pf growth 48h: inhibits P. falciparum growth in the first generation, 48 h. 310,000 compounds, 5.9% hits. Potency, µM (titrated, usually from 28.7 µM), without a hit: at the highest dose activity change, negative = inhibition, actives largely listed as inhibitors. P. falciparum luciferase growth in erythrocytes, 48 h; further: potency means the concentration at half of the fitted maximal effect; on the % scale 0 is the no-effect control and ±100 the full control effect
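Compounds are pin-transferred into medium, infected erythrocytes (2% hematocrit, 0.1% parasitemia final) are added, and plates sit one parasite generation at 37 C in 5% CO2. Detection reagent is then added and luminescence measured.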
HCMV antiviral: inhibitors of human cytomegalovirus; activity change, negative = inhibition, % at 57.5 µM; 410,000 compounds, 4.5% hits; HFF cells, HCMV-luciferase reporter, 72 h; active compounds read low; in the data active means activity change below about -60%; inconclusive means no clear call, values can overlap the other calls; inactive means above about -39%; further: on the % scale 0 is the no-effect control and ±100 the full control effect
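After 16 h attachment at 37C, HFF cells received test compound and HCMV-luciferase (1 PFU/cell); reporter luminescence read 72 h later, data normalized against buffer-only and known inhibitor Salinomycin.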
Shiga inhibitor: Shiga toxin inhibition. inhibition, % at 38.7 µM. Vero cells, Shiga toxin protein synthesis inhibition reporter. AID 2315. 290,000 compounds, 9.2% hits; in the data active means inhibition mostly above about 28%, no sharp cut-off; inactive means mostly below about 43%; further: 0% is about no effect
Pf growth 96h: P. falciparum growth inhibition at 96 hour, primary screen for plastid delayed-death inhibitors. P. falciparum luciferase reporter growth, 96 h. Potency, µM (titrated, usually from 28.7 µM), for inactives: top-dose activity change, negative = inhibition, actives largely listed as inhibitors. 320,000 compounds, 6.9% hits; further: potency means the concentration at half of the fitted maximal effect; on the % scale 0 is the no-effect control and ±100 the full control effect
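Erythrocytes infected with luciferase-expressing P. falciparum were dispensed at 2% hematocrit and 0.05% parasitemia (final), then incubated with compounds 96 hours at 37 C in 5% CO2. Luminescence after detection reagent addition reported growth.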
HCV inh: inhibitors of hepatitis C virus infection. Huh7.5.1 HCVcc-Cre infection, luciferase reporter, 44 h. Potency, µM (highest dose often 41.8 µM), inactives show at the top dose activity change, negative = inhibition, hits mostly inhibitors. 340,000 compounds, 3.4% hits; further: potency means the concentration at half of the fitted maximal effect; on the % scale 0 is the no-effect control and ±100 the full control effect
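A cell-based infection assay in which seeded cells (1,000 per well) receive test compound after 4 h, are inoculated with HCVcc-Cre at approximately 0.5 moi, and are incubated 44 h before luminescence detection.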
* hit, by the source's call. An excerpt weighted towards active compounds, which were near 21% of everything screened. Unless noted, the call rests on the fitted dose curve; in most records, active means well fitted inhibition curve with a large enough effect; inconclusive means small, poorly fitted or top-dose-only effect, or another doubt; inactive means no such curve, though single readings can be large or run the other way.

For CCOc1ccc(CN(C)C(=O)CNC(=O)C2CCCCC2)cc1 the results were Cycloheximide cs 1, Pf growth 48h 0%, HCMV antiviral 48, Shiga inhibitor 14, Pf growth 96h inconclusive and HCV inh -12%.
Screening COC(=O)c1ccc2nc(-c3ccc4c(c3)OCO4)cn2c1 returned Cycloheximide cs 40*, Pf growth 48h 110%, HCMV antiviral -9, Shiga inhibitor 69*, Pf growth 96h 205% and HCV inh 1%.
For CSCCC1Nc2ccc(S(=O)(=O)N3CCOCC3)cc2NC1=O (stereo not drawn) the results were Cycloheximide cs 1, Pf growth 48h -24%, HCMV antiviral -7, Shiga inhibitor -6, Pf growth 96h 10µM* and HCV inh 18%.
COc1ccc(OCc2nc(N)nc(Nc3cccc(C)c3C)n2)cc1 was read as Cycloheximide cs -1, HCMV antiviral 44, Shiga inhibitor -6 and HCV inh 21%.
`C1=NCCc2c1[nH]c1ccccc21` gave HCMV antiviral -95* and HCV inh 6%.
Screening COC(=O)CC(NC(=O)c1ccco1)c1ccc(C(C)C)cc1 (stereo not drawn) returned Cycloheximide cs -2, Pf growth 48h -17%, HCMV antiviral -7, Shiga inhibitor -15 and HCV inh 13%.
CCC(C)(C)n1nnnc1C(c1ccc2ncccc2c1)N1CCCC(C)C1 (stereo not drawn) was read as Cycloheximide cs 0, Pf growth 48h inconclusive, HCMV antiviral -26, Shiga inhibitor 2, Pf growth 96h 10µM* and HCV inh -8%.
`CCOC(=O)C1(Cc2ccccc2C)CCCN(C(=O)CSC)C1` (stereo not drawn) gave HCMV antiviral 23 and HCV inh -10%.
`O=C(Nc1ccccc1)N1CCN(c2nc(-c3ccccc3)ns2)CC1` gave Cycloheximide cs 10, Pf growth 48h inconclusive, HCMV antiviral inconclusive, Shiga inhibitor 44, Pf growth 96h -19% and HCV inh 1.8µM*.
For COc1ccc(CCN2CCCn3c2nc2c3c(=O)n(CC(C)C)c(=O)n2C)cc1OC the results were Cycloheximide cs -7, Pf growth 48h inconclusive, HCMV antiviral -30, Shiga inhibitor -6, Pf growth 96h inconclusive and HCV inh 10µM*.
For c1ccc(-c2ccccc2OCCOCCN2CCOCC2)cc1 the results were Cycloheximide cs -3, Pf growth 48h inconclusive, HCMV antiviral 10, Shiga inhibitor -15, Pf growth 96h inconclusive and HCV inh 17%.
`O=C(N[C@H](C(=O)N1CCC[C@H]1C(=O)NCCc1ccccc1Cl)C1CCCCC1)c1cccs1` gave HCMV antiviral 11.
Screening Clc1cccc(SC2CCNCC2)n1 returned Pf growth 48h -1% and Pf growth 96h 4.3µM*.
Screening CCc1ccc(NC(=O)Cn2c(=O)n(CCCCC(=O)NCCc3ccc(Cl)cc3)c(=O)c3ccccc32)cc1 returned HCMV antiviral 0.
Screening CC(C)(C)c1nnc(NC(=O)c2cccnc2)s1 returned Cycloheximide cs 21*, Pf growth 48h 33%, HCMV antiviral 12, Shiga inhibitor 28, Pf growth 96h 74% and HCV inh 26%.
Screening COCCn1c(=S)[nH]c2cc(C(=O)N3CCN(Cc4ccc5c(c4)OCO5)CC3)ccc2c1=O returned Cycloheximide cs 1, Pf growth 48h inconclusive, HCMV antiviral -99*, Shiga inhibitor -4, Pf growth 96h 39% and HCV inh 14µM*.
C/C(=N\Nc1cccc(Cl)c1)C1(C)N(O)C(C)(C)C(c2ccco2)=[N+]1[O-] (stereo not drawn) was read as Cycloheximide cs 30*, Pf growth 48h 7.4µM*, HCMV antiviral -12, Shiga inhibitor 74*, Pf growth 96h inconclusive and HCV inh -15%.
`O=C(NCc1nnc(SCC(=O)N2CCN(c3ccccc3)CC2)o1)c1ccc(F)cc1` gave Cycloheximide cs 2, Pf growth 48h -7%, HCMV antiviral -5, Shiga inhibitor 11 and Pf growth 96h -14%.
For COc1ccc(C2c3cc4c(cc3OC(NNC(N)=O)C2C)OCO4)cc1 (stereo not drawn) the results were HCMV antiviral 11 and HCV inh inconclusive.
COc1ccc(-c2noc(C3CCCN(S(=O)(=O)c4cccc(Cl)c4C)C3)n2)cc1OC (stereo not drawn) was read as Cycloheximide cs 6, Pf growth 48h 13µM*, HCMV antiviral -7, Shiga inhibitor 8, Pf growth 96h inconclusive and HCV inh inconclusive.
Screening C/C(N)=C(/C#N)C(=O)CSc1nnc(-c2ccccc2Br)o1 returned Cycloheximide cs 54*, Pf growth 48h 227%, HCMV antiviral 46, Shiga inhibitor 126* and HCV inh -2%.
`O=C(Nc1ccc(SC(F)F)cc1)c1cc(-c2ccncc2)nc2ccccc12` gave Pf growth 48h inconclusive, HCMV antiviral -40, Pf growth 96h 5.2µM* and HCV inh inconclusive.
COc1nc(NCCO)nc(Nc2cc(Cl)ccc2OC)n1 was read as Cycloheximide cs -2, Pf growth 48h inconclusive, HCMV antiviral 36, Shiga inhibitor 42, Pf growth 96h inconclusive and HCV inh -29%.
CCC(C)n1c(SCC(=O)NC2CCCC2)nc2ccccc2c1=O (stereo not drawn) was read as Pf growth 48h 12µM*, HCMV antiviral -34, Pf growth 96h inconclusive and HCV inh -14%.
For CC(=O)Nc1ccc(/C=N/N2CCCCC2)cc1 the results were Cycloheximide cs 44*, Pf growth 48h 255%, HCMV antiviral 14, Shiga inhibitor 116*, Pf growth 96h 79% and HCV inh 13%.
Screening COc1ccc(NC(=O)Nc2ccccc2F)cc1Cl returned Cycloheximide cs 32*, Pf growth 48h 497%, HCMV antiviral 48, Shiga inhibitor 99*, Pf growth 96h inconclusive and HCV inh -11%.
Screening Cc1cccc(C)c1N1C(=O)c2ccccc2NC(=O)C1C(=O)NCCc1ccccc1 (stereo not drawn) returned HCMV antiviral -12.
